Source: PubChem BioAssay (National Center for Advancing Translational Sciences (NCATS))
Akt phos inh = blocks phosphorylation of Akt | Neuro2A IGF-stimulated pAkt S473 HTRF, 20 min; stronger effect = lower value | activity change, % for hits at 50 µM | actives 0.32% (n = 360,000) | AID 651550; in the data active = activity change below about -80%; inconclusive = mostly about -51% to -80%; also: % is scaled to controls: 0 for no effect and ±100 for the full control effect
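Neuro2A cells in DMEM with 0.5% FBS, overnight at 37 deg C, given compound at single 50 µM final, then IGF (6 nM final) for 20 min at 37 deg C. Lysed; phospho-Akt Ser473 by HTRF after 24 h, 665/615 ratio.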
TrxR1 inh = inhibitors of rat thioredoxin reductase 1. O89049. recombinant rTrxR1, NADPH fluorescence consumption, selenite substrate. Potency, µM (top dose mostly 114 µM), for the others: at the highest dose activity change, negative = inhibition, hits mostly inhibitors. actives 1% (n = 390,000); also: potency is read from the fitted curve at half-maximal effect; % is scaled to controls: 0 for no effect and ±100 for the full control effect; nearly all actives have a fitted effect of over 65% in size
Target sequence (O89049 whole entry, looked up): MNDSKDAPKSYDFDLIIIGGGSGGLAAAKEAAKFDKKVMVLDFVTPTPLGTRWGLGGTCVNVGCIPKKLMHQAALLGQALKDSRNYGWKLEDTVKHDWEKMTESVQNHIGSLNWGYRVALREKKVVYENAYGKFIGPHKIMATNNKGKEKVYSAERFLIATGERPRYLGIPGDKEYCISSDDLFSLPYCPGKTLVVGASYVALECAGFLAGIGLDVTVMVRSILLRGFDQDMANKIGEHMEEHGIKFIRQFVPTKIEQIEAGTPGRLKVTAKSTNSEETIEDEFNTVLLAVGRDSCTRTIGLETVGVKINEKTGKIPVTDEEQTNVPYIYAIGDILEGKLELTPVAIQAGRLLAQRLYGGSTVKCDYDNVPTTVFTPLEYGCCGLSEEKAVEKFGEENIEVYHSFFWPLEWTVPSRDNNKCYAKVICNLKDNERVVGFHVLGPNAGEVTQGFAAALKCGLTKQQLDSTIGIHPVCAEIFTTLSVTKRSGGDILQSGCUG
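Rat TrxR1 (90 nM in the dispensed reagent) was pre-reduced with 400 uM NADPH for 5 min at room temperature, then incubated with compound for 15 min. After 400 uM selenite was added, NADPH fluorescence (Ex 340/Em 450 nm) was followed for 8 min.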
A-T KAP1 phos = potential ataxia-telangiectasia treatments restoring KAP-1 phosphorylation | F2112 A-T fibroblasts, KAP-1 phosphorylation AlphaLISA; neocarzinostatin DNA damage 30 min before lysis | Potency, µM (highest dose often 57.5 µM), inactives show at the highest dose activation, hits mostly activators | actives 0.19% (n = 320,000) | AID 485349; also: potency is read from the fitted curve at half-maximal effect; % of control where 0% means no effect; nearly all actives have a fitted effect of over 45% in size
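hTERT-immortalized A-T patient fibroblasts (F2112), 500 cells/well in OPTI-MEM, 1% FBS, got compounds for 60 min, then NCS for 30 min at 37C. Lysates were then assayed for phospho-KAP-1 by AlphaLISA (anti-pKAP1 donor, anti-KAP1 acceptor beads), 6 hr at 25C.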
TrxR1 substrate = rat thioredoxin reductase 1 substrate activity; purified TrxR1 substrate turnover, NADPH consumption readout; Potency, µM (highest dose often 114 µM), without a hit: at the highest dose activity change, negative = substrate turnover; actives 0.01% (n = 390,000); AID 588456; also: potency is read from the fitted curve at half-maximal effect; % is scaled to controls: 0 for no effect and ±100 for the full control effect; nearly all actives have a fitted effect of over 50% in size
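Rat TrxR1, dispensed at 90 nM, was prereduced with 400 uM NADPH (final) for 5 min at ~22 deg C, then incubated with compound 15 min before 400 uM selenite. A first-read NADPH fluorescence drop versus no-compound background flagged substrates.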
N370S GC mod = N370S glucocerebrosidase modulation, Gaucher chaperone candidate; N370S GC spleen homogenate, 4MU-glucoside fluorescence; Potency, µM (series often up to 59.4 µM), for inactives: at the top dose activity change, negative = inhibition, hits mostly inhibitors; actives 0.092% (n = 330,000); AID 2101;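 also: potency is read from the fitted curve at half-maximal effect; 0% = full enzyme activity and -100% = no enzyme basal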
Pin1 inhibitor = blocks the human prolyl isomerase Pin1; AID 504891; Potency, µM (series often up to 115 µM), for inactives: top-dose activity, negative = inhibition, hits mostly inhibitors; actives 0.009% (n = 390,000); Pin1 FP peptide displacement, HiFluor488, 10 min; Q13526; active = well fitted inhibition curve with a large enough effect in the polarisation, with a control signal flat, not every such curve was filed as active; inconclusive = small, poorly fitted or top-dose-only effect, or effect the other way, or a change in a side signal; inactive = no such curve, though single readings can be large or run the other way; the % refers to the polarisation; also: potency is read from the fitted curve at half-maximal effect; % is scaled to controls: 0 for no effect and ±100 for the full control effect
Target sequence (Q13526 whole entry, looked up): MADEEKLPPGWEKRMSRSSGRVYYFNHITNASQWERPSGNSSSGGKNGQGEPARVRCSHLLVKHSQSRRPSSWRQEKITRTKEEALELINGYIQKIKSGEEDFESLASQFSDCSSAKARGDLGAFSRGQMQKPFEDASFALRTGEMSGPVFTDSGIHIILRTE
Starred values were filed as active, the others as inactive; i = inactive; ? = inconclusive; / = not tested or not shown; [ ] = another dose, or the depositor's remark. An excerpt weighted towards active compounds, which were near 1.4% of everything screened. Unless noted, calls follow the shape of the dose curve; as a rule, active = well fitted curve in the direction sought with a large enough effect; inconclusive = small, poorly fitted or top-dose-only effect, or another doubt; inactive = no such curve, though single readings can be large; an effect the other way counts as inactive or inconclusive.

SMILES	Akt phos inh	TrxR1 inh	A-T KAP1 phos	TrxR1 substrate	N370S GC mod	Pin1 inhibitor
CC1(C)CC2(CCO1)OC(=O)CC2C(=O)Nc1cccc2ccccc12 (stereo not given)	-88%*	13%	-1%	16%	1%	-7%
CCOC(=O)C1=C(c2ccccc2)OC(N)=C(C#N)C1c1cccnc1 (stereo not given)	i	-3%[57.1 µM]	4%	-7%	-9%	4%
O=S(=O)(NC1c2cccc3cccc(c23)C1N1CCNCC1)c1ccc(Cl)cc1 (stereo not given)	i	21%[57.1 µM]	-8%	13%[57.1 µM]	7.1µM*	6%
CCOC(=O)C(C(=O)OCC)N(C#N)c1nc(OC)nc(N(C)C)n1	-113%*	-6%	8%	-2%	2%	0%
COc1ccc(C(=O)OCC(=O)NC(=O)NC2CCCC2)cc1[N+](=O)[O-]	i	9%	13%	-5%[57.1 µM]	/	-3%
O=S(=O)(NCC(c1ccco1)S(=O)(=O)c1cccs1)c1ccc(Cl)cc1 (stereo not given)	/	0.63µM*	/	4%[57.1 µM]	/	-1%
O=[N+]([O-])c1cc(S(=O)(=O)C(F)(F)F)ccc1Sc1nc2ccccc2[nH]1	i	8.9µM*	-1%	-13%	-2%	1%
CCOC(=O)N1CCN(c2nc(SC)nc3sc4c(c23)CC(C)(C)OC4)CC1	-86%*	-8%	-1%	2%	2%	10%
COc1ccc(-n2nnnc2S(=O)(=O)CC(=O)N2CCCCC2)cc1	i	2.2µM*	8%	9%	-3%	?
COc1ccc(NC(=O)Cn2c(=O)n(-c3ccc(CC(=O)NCC4CCCO4)cc3)c(=O)c3ccccc32)c(OC)c1 (stereo not given)	/	13%	/	4%	/	-1%
CN(C)c1ccc(/C=C2\C=Cc3ccccc32)cc1[N+](=O)[O-]	/	-19%	/	-11%	/	/
Cc1cccc(-c2noc(-c3cc(C(C)C)[nH]n3)n2)c1	/	15%[57.1 µM]	/	-1%[57.1 µM]	/	-10%
COc1ccccc1N1CCN(C(CNC(=O)C(=O)NCc2ccc(F)cc2)c2cccnc2)CC1 (stereo not given)	/	-3%	/	-11%	/	?
Cc1ccc2nc(-c3ccc(N4C(=O)CC(N5CCN(CCO)CC5)C4=O)cc3)sc2c1 (stereo not given)	i	-20%	7%	10%	18µM*	4%
COc1ccc(-c2nc3n(c2C)CCC3)cc1	i	28%[57.1 µM]	25µM*	14%[57.1 µM]	-2%	-5%
Cc1nc(-c2ccc([S+](=O)([O-])N3CCN([S+](=O)([O-])c4c(F)cccc4F)CC3)s2)cs1	/	/	/	/	/	8%
O=C(NC(=S)Nc1ccccc1)c1cccs1	i	50µM*	2%	4%	3%	2%
Nc1nc(N)c(-c2ccccc2)s1	/	-9%	/	-3%	/	/
NC(=O)CSc1nc2scc(-c3ccco3)c2c(=O)n1-c1ccccc1	i	8.9µM*	-6%	-2%[57.1 µM]	10%	-16%
O=C1CCc2cc(S(=O)(=O)Nc3cccc(F)c3)ccc2N1	/	/	/	/	/	5%
COc1cc(OC)c2c(c1C(CCN1CCOCC1)c1ccc(N(C)C)cc1)OC(=O)CC2c1ccc(N(C)C)cc1 (stereo not given)	i	9%	-30%	-5%	10µM*	?
CCCCCCCCN1[C@@H](CC(=O)O)c2ccc(/C=C/C(=O)O)cc2S1(=O)=O	/	5%	/	-1%	/	/
Cc1ccc2c(c1)c1ccc3c(c1n2C)C(=O)C=CC3=O	i	40µM*	-11%	3%	-22%	40%
CCCC(=O)N(Cc1cc(=O)[nH]c2ccccc12)c1ccc(C)cc1C	i	5%	6%	-3%	-12%	2%
NC(=O)c1c(N)sc2c1CCCC2	i	50µM*	6%	4%	11%	-13%
SMILES	Akt phos inh	TrxR1 inh	A-T KAP1 phos	TrxR1 substrate	N370S GC mod	Pin1 inhibitor
Cc1cc2c(s1)c1cnn(Cc3ccc(OC(F)F)cc3)c(=O)c1n2C	/	/	/	/	/	-1%
Cc1ccc(-c2c3c([nH]c(=S)c2C#N)CCCC3)o1	i	45µM*	3%	-11%	-3%	2%
CC(C)S(=O)(=O)c1oc(-c2cccs2)nc1S(=O)(=O)c1ccc(F)cc1	/	0.71µM*	/	29%	/	3%
O=C(Cc1ccccc1)Nc1sc2c(c1C(=O)Nc1cccc(Cl)c1)CCCC2	/	/	/	/	/	18%
Cc1cc2c(s1)c1cnn(Cc3cc(OC(F)(F)F)ccc3F)c(=O)c1n2C	/	/	/	/	/	1%
CC1(C)CC(=O)C(C(c2cc([N+](=O)[O-])ccc2Cl)C2C(=O)CC(C)(C)CC2=O)C(=O)C1	i	?	/	8%	/	5%
Cc1ccc(S(=O)(=O)NCC(=O)N(CCc2ccccc2)CC(=O)NCc2ccco2)cc1	i	22µM*	8%	2%	3%	0%
O=C(C[n+]1cccc(Br)c1)c1cc(Cl)ccc1Cl	/	11µM*	/	2%	/	/
Cc1ccc2nccnc2c1	/	?	/	-11%	/	/
O=C(O)c1ccccc1OC1=NS(=O)(=O)c2ccccc21	/	/	/	/	/	-3%
c1csc(CNc2ncnc3cc(-c4ccc5c(c4)OCO5)ccc23)c1	/	/	/	/	/	39%
NC(=O)/C=C\C(=O)Nc1cccc(C(F)(F)F)c1	i	25µM*	-5%	11%	6%	-3%
COc1ccc(C(=O)CCN2CCCC(C)C2)cc1 (stereo not given)	i	?	-2%	13%[57.1 µM]	3%	-2%
CC(=O)Nc1nc2n(n1)C(c1ccccc1)C=C(c1ccccc1)N2 (stereo not given)	i	40µM*	0%	84%	-7%	?
O=C(c1ccco1)N1CCCC(N2CCN(c3ccccc3F)CC2)C1 (stereo not given)	i	?	-1%	-10%	0%	3%
COc1ccc(CCNC(=O)CS(=O)Cc2nc(-c3cccs3)oc2C)cc1OC (stereo not given)	i	40µM*	-1%	3%	6%	-1%
CCN(CC)CC(C)(C)C(=O)/C=C/c1ccc(/C=C/C(=O)C(C)(C)CN(CC)CC)cc1	i	2µM*	/	-11%	/	-4%
CCc1cc(=O)oc2c(C)c(O)c(CN3CCCCC3)cc12	-93%*	-87%	7%	i	?	-3%
CCOc1ccc(NC(=O)CSc2nnc(-c3ccc(C)cc3)c(-c3ccc(C)cc3)n2)cc1	/	20%[57.1 µM]	/	-1%[57.1 µM]	/	26%
